# Laboratory results reported in PubChem BioAssay AID2533 (National Center for Advancing Translational Sciences (NCATS), 2010).
# Where “and” joins values, the source holds several entries; their conditions need not be identical. Equal entries are not always repeated. Results filed as inconclusive are left out. A call without a number means that no potency is given here. Calls of active or inactive are those of the source. The call rests on the fitted dose curve; in most records, active means well fitted activation curve with a large enough effect; inconclusive means small, poorly fitted or top-dose-only effect; inactive means flat fitted curve, though single readings scatter.
# Target: Pyruvate kinase PKM (Homo sapiens) (UniProt P14618)
# Assay: Confirmation Concentration-Response Assay for Activators of Human Muscle isoform 2 Pyruvate Kinase: for Probe SAR; further: nearly all actives have a fitted effect of over 60% in size
# Details: purified PKM2, ATP generation, Kinase-Glo luminescence; series mostly up to 57.5 µM
# Description: NIH Chemical Genomics Center [NCGC]
# Matthew G. Vander Heiden, M.D., Ph.D. [Harvard Medical School, 77 Avenue Louis Pasteur, Boston, MA 02115]
# Human pyruvate kinase muscle 2 (hPK-M2) enzyme was supplied as a highly purified (>95% pure) preparation from Harvard Medical School and assayed for its ability to generate ATP from ADP using phosphoenolpyruvate (PEP) as a substrate. ATP generation was detected in a coupled reaction by luciferase-mediated luminescence, an ATP-dependent process. […] The enzyme was assayed at an intermediate level of activity to screen for both inhibitors and activators.
# NCGC Assay Protocol Summary:
# Three uL of substrate mix (at r.t.) in assay buffer (50 mM Imidazole pH7.2, 50 mM KCl, 7 mM MgCl2, 0.01% Tween 20, 0.05% BSA) was dispensed into white solid bottom 1,536 well microtiter plates so that the final concentrations of substrates in the assay were 0.1 mM ADP and 0.5 mM PEP. 23 nL of compound were delivered by a pin tool and 1 uL of enzyme mix (final concentration of 0.1 nM) in assay buffer (4 degree Celsius) was added. Plates were incubated at room temperature for 1 hour. Two uL of detection mix (Kinase-Glo, Promega; at 4 degree Celsius protected from light) was added and luminescence read by a ViewLux (Perkin Elmer) at 1 second exposure/plate. Data were normalized to the uninhibited (column 3) and AC100 inhibition (no enzyme in column 2). To monitor activation, the first column contained a titration of the activator, NCGC00031955-03 (16-point 1:2 dilutions in duplicate starting at 57 uM) and the first 16 rows of column 4 contained 57 uM of NCGC00031955-03.
# Potency means the concentration at half of the fitted maximal effect.
# Sequence of Pyruvate kinase PKM (Homo sapiens) (P14618 whole entry, looked up, canonical isoform): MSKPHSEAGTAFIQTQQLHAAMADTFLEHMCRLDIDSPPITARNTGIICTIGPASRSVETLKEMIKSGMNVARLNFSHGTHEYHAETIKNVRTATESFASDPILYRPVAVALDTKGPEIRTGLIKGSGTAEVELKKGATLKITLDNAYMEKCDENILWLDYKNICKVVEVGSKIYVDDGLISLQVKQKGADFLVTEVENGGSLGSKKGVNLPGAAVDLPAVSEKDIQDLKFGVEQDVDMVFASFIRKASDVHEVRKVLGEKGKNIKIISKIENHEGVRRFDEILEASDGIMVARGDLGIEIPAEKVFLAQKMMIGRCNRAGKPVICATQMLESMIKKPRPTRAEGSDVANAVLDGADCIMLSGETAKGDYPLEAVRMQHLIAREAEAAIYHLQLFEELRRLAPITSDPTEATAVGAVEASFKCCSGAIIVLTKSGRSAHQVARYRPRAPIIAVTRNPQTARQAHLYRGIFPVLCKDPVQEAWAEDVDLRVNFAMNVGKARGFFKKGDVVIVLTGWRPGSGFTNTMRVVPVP
row,SMILES,Potency
1,Cc1ccc(NS(=O)(=O)c2ccc3c(c2)CCC(=O)N3)cc1C,0.651 µM (active)
2,Cc1ccc2nc(-c3ccc(C)o3)c(Nc3ccc(Cl)cc3)n2c1,inactive
3,O=C(O)c1ccccc1SC1=NS(=O)(=O)c2ccccc21,32.6 µM [inhibitor] (active)
4,COc1cccc(NS(=O)(=O)c2ccc3c(c2)CCC(=O)N3)c1,5.17 µM (active)
5,O=S1(=O)N=C(Oc2ccc(Cl)cc2)c2ccccc21,inactive
6,O=C1c2ccccc2C(=O)N1c1cccc(Cl)c1,inactive
7,COc1ccc(OC2=NS(=O)(=O)c3ccccc32)cc1,inactive
8,Cc1ccccc1Nc1c(-c2ccccc2)nc2cccc(C)n12,inactive
9,Cc1ccc(NS(=O)(=O)c2cc3c(cc2Br)NC(=O)CO3)cc1C,18.3 µM (active)
10,Cc1ccc(NS(=O)(=O)c2ccc(F)cc2)cc1C,25.9 µM (active)
11,O=C1CCc2cc(S(=O)(=O)Nc3ccc(Cl)cc3)ccc2N1,2.06 µM (active)
12,Cc1ccc(-c2nc3ccccn3c2Nc2ccc(F)cc2)o1,inactive
13,CNc1cccc(S(=O)(=O)N2CCN(S(=O)(=O)c3ccc4c(c3)OCCO4)CC2)c1,0.259 µM (active)
14,N#Cc1ccccc1OC1=NS(=O)(=O)c2ccccc21,inactive
15,O=C1CCc2cc(S(=O)(=O)Nc3cccc(F)c3)ccc2N1,0.919 µM (active)
16,Cc1cc2c(s1)c1cnn(Cc3c(Cl)ccc(C)c3F)c(=O)c1n2C,1.26 µM (active)
17,N#Cc1cccc(OC2=NS(=O)(=O)c3ccccc32)c1,inactive
18,O=C1CCc2cc([S+](=O)([O-])Nc3ccc(N[S+](=O)([O-])c4ccc5c(c4)CCC(=O)N5)cc3)ccc2N1,inactive
19,COc1ccc(NS(=O)(=O)c2ccccc2C(=O)O)cc1,inactive
20,Cc1ccc(NS(=O)(=O)c2ccc3c(c2)NC(=O)CO3)cc1C,20.6 µM (active)

row,SMILES,Potency
1,Cc1c(Cl)cccc1NS(=O)(=O)c1cc2c(cc1F)NC(=O)CC2,3.66 µM (active)
2,Cc1cc2c(s1)c1cnn(Cc3cc(F)c(F)cc3F)c(=O)c1n2C,1.12 µM (active)
3,Cc1cc(N2C(=O)c3ccccc3C2=O)n[nH]1,inactive
4,Cc1ccc(OC2=NS(=O)(=O)c3ccccc32)cc1,inactive
5,Cc1ccc(NS(=O)(=O)c2cc3c(cc2N(C)C)NC(=O)CC3)cc1C,0.366 µM (active)
6,Nc1ccc(S(=O)(=O)N2CCCN(S(=O)(=O)c3ccc4c(c3)OCCO4)CC2)cc1,1.03 µM (active)
7,O=C1c2ccccc2C(=O)N1c1noc2ccccc12,inactive
8,Cc1ccc(NS(=O)(=O)c2ccc3c(c2)CCC(C)(C)O3)cc1C,inactive
9,COc1ccc(NS(=O)(=O)c2ccccc2)cc1NS(=O)(=O)c1ccccc1,inactive
10,O=S(=O)(c1cccc(O)c1)N1CCN(S(=O)(=O)c2c(F)cccc2F)CC1,0.58 µM (active)
11,O=S1(=O)N=C(Oc2cccc(-c3ccccc3)c2)c2ccccc21,inactive
12,COc1ccccc1NS(=O)(=O)c1ccc2c(c1)CCC(=O)N2,20.6 µM (active)
13,O=S(=O)(c1ccc2c(c1)OCCO2)N1CCN(S(=O)(=O)c2c(F)cccc2F)CC1,517 nM (active) and 183 nM (active) and 291 nM (active)
14,CC(=O)Nc1ccccc1OC1=N[S+](=O)([O-])c2ccccc21,inactive
15,CC(=O)N1CCc2cc(S(=O)(=O)Nc3ccc(C)c(C)c3)ccc21,1.63 µM (active)
16,Cc1ccc(NC(=O)c2ccc3c(c2)CCC(=O)N3)cc1C,inactive
17,Nc1ccccc1OC1=NS(=O)(=O)c2ccccc21,inactive
18,COc1cc(N2C(=O)c3ccccc3C2=O)c2ncccc2c1,inactive
19,O=C1CCc2cc(S(=O)(=O)Nc3ccc(F)c(Cl)c3)ccc2N1,0.291 µM (active)
20,O=C1c2ccccc2C(=O)N1c1ccc2ncccc2c1,inactive
